Test results as given in PubChem BioAssay AID1892 (NMMLSC, 2009).
The campaign covered roughly 5,900 compounds. About 140 (2.4%) were called active. The sample holds actives, similar compounds and a random draw of the others, so the mix is not that of the screen. Cut-off read from the data, not from the text of the source: active = binding response below about 16% or above about 210%; inactive = in between.

Each compound was assayed against Mitogen-activated protein kinase kinase kinase 2 (Homo sapiens) (UniProt Q9Y2U5) (assay: wildtype MEKK2 PB1-MEK5 interaction enhancers or blockers – biochemical, single concentration, multiplex bead flow cytometry, confirmation (AID 1892)). Conditions: Alexa488-MEK5 binding to MEKK2 WT, at 10 µM, actives lie on both sides.

Binding response (% of control), inactive:
CCN(CC)CCCNC(=O)c1ccc2c(=O)n(Cc3ccc4c(c3)OCO4)c(=S)[nH]c2c1 128%
N=C(N)SCc1cccc2ccccc12 105%
Cc1cccc(OCCNC(=O)CSc2ccc(C(F)(F)F)cc2[N+](=O)[O-])c1 104%
CN(C)CCCNC(=S)N1CCN(c2nc(-c3ccccc3)cs2)CC1 108%
Cn1c(=NC(=O)CSCC(=O)N2CCCCC2)sc2ccccc21 103%
N=c1c2c(-c3ccccc3)c(-c3ccccc3)n(Cc3ccccc3)c2ncn1CCCO 134%
O=C(NCC1CCCCC1)c1cc(S(=O)(=O)N2CCCCC2)ccc1N1CCOCC1 87%
Cc1cccc(CSc2nnc(C)c(=O)n2N)c1 100%
O=C(COC(=O)CNC(=O)c1ccco1)Nc1ccc(F)cc1 98%
COc1ccccc1OCCNCC(O)COc1cccc2[nH]c3ccccc3c12 (stereo not given) 159%
CCOc1ccc(S(=O)(=O)NCCCn2ccnc2)cc1NC(C)=O 100%
O=C(O)c1cccnc1NC1CCCC1 109%
CCOC(=O)C(NS(=O)(=O)c1ccc(C)cc1)(C(F)(F)F)P(=O)(OCC(C)C)OCC(C)C (stereo not given) 90%
COc1cc(C)nc(N2CCCC(C(=O)NCC(C)C)C2)n1 (stereo not given) 97%
CCOc1ccc(S(=O)(=O)N(CC(=O)O)c2ccccc2)cc1 103%
COc1ccc(CNC(=O)C2CCN(S(C)(=O)=O)CC2)cc1 103%
COc1cc(CC(=O)N/N=C/c2ccccc2)c([N+](=O)[O-])cc1OC 99%
O=C(CSc1ccc(-c2ccc(F)cc2)nn1)Nc1ccc2c(c1)OCCO2 105%
O=C(O)CC(Cc1ccccc1)C(=O)Nc1ccc([N+](=O)[O-])cc1 (stereo not given) 96%
O=C(NC1CCN(Cc2ccccc2)CC1)c1ccc(Oc2cc(Cl)cc(Cl)c2)o1 138%
Cc1[nH]c2ccc(S(N)(=O)=O)cc2c1C 97%
CCN1CCN(c2ccc(S(=O)(=O)N3CCCCC3)cc2NC(=O)Cc2c(Cl)cccc2Cl)CC1 125%
Cn1ccc(=Nc2ccc(NC(=O)c3ccc(N=c4ccn(C)c5ccc([N+](=O)[O-])cc45)cc3)cc2)cc1 152%
COc1ccccc1NC(=S)N1CCN(c2ccc(F)cc2)CC1 100%
COc1ccc(C(=O)NCC(=O)N/N=C/c2ccc([N+](=O)[O-])o2)cc1OC 92%
CCN(CC)CCC(c1ccc2c(c1)OCO2)c1c(OC)cc(OC)c2c(-c3ccccc3)cc(=O)oc12 (stereo not given) 134%
Cc1ccc(S(=O)(=O)NC(=O)N2CCCC(C)(C)C2)cc1 101%
O=C(CN1C(=O)c2cccnc2Oc2ccc(Cl)cc21)Nc1ccc(F)cc1 99%
CC(=O)Nc1ccc(N2CCOCC2)c(C(=O)Nc2cccc(C)c2)c1 102%
O=C(NCc1ccccc1Cl)NC(=O)c1csc([N+](=O)[O-])c1 104%
CCOC(=O)c1cc2occc2n1CC(=O)N1CCN(C(=O)c2ccco2)CC1 92%
CC(C)(C)c1nnc(NC(=O)C2c3ccccc3Oc3ccccc32)s1 93%
CN(C)CCCN(C(=O)c1ccc(S(=O)(=O)N2CCCc3ccccc32)cc1)c1nc2ccc(F)cc2s1 198%
CC(C)CC(=O)NC(=S)NCc1ccccc1 98%
O=C(Cc1cccs1)N/N=C/c1ccc(OCc2ccccc2)cc1 101%
Cc1ccc2c(C)c(C(=O)N3CCN(c4ccncc4)CC3)oc2c1C 161%
COc1ccc(CC(=O)N2N=C(C)CC2(O)C(F)(F)F)cc1 (stereo not given) 96%
Cc1cccc(/C=N/NC(=O)CNc2cccc3ccccc23)n1 103%
C=CCn1c(=S)sc2c(=O)[nH]c(C)nc21 106%
O=C(CCCO)N/N=C/c1cc(Br)ccc1O 106%
COc1ccccc1CC(=O)Nc1ccc([N+](=O)[O-])cc1OC 100%
Cc1c(-c2ccccc2)cn2c1-c1ccc(C)n1CC2 93%
COCCN1C=C2C(=O)C(C)(OC(=O)C3CCCC3)C(=O)C=C2C=C1c1ccsc1 (stereo not given) 96%
CCc1nnc(NC(=O)c2sc3nc(C)cc(COC)c3c2N)s1 107%
c1ccc2c(c1)C(=NC1CCCCC1)NC2=NC1CCCCC1 125%
COc1ccc(CCNC(=O)CSc2nnc3ccc(-c4ccncc4)nn23)cc1 102%
O=C(CC1SCCNC1=O)Nc1ccc(Cl)c(Cl)c1 (stereo not given) 104%
CCOC(=O)c1c(Cc2ccc(Cl)cc2)c[nH]c1C 105%
COc1ccccc1N=C(C)C1=C(O)COC1=O 106%
CN(CC(=O)Nc1cccc(F)c1)CC(=O)Nc1cccc([N+](=O)[O-])c1 99%
Cc1c(S(=O)(=O)NCc2ccccc2)c(=O)n(C)c(=O)n1C 102%
CCOC(=O)c1cc2c(nc1NC(=S)Nc1ccccc1)CC(C)(CC)OC2 (stereo not given) 101%
CC(C)(C)NC(=O)Cn1cnc([N+](=O)[O-])n1 96%
Cc1ccc(C)c(CN2CCC(CNC(=O)Nc3ccc(C)c(F)c3)CC2)c1 146%
O=C(O)/C=C\C(=O)Nc1ccc(OCc2ccccc2)cc1 102%
Cc1cc(Cl)ccc1OCc1nc(-c2ccncc2)no1 80%
CCCN(CCC)c1nc2c(C)cccn2c(=O)c1/C=C1/SC(=S)N(Cc2ccco2)C1=O 85%
CCCn1c(=N)n(CC(=O)c2ccc(Cl)c(Cl)c2)c2ccccc21 144%
O=C(c1cnn(-c2ccc(Cl)cc2)c1)c1ccccc1O 112%
COc1cc(/C=C2\SC(=S)N(Nc3ncc(C(F)(F)F)cc3Cl)C2=O)cc(OC)c1OC 74%
